Test results: PubChem BioAssay AID1347426 (Functional Genomics Laboratory (NCATS/FGL), 2020)
About 1,400 (4.5%) of roughly 31,000 sequences were called active.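 The calls were made as follows: active = median seed-adjusted z-score above 1 or below -1; inactive = the rest.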 Many of the other results were omitted from the sample, so actives are more common in it than they were.

assay: Novel Modifiers of Survival Motor Neuron (SMN) Protein: Gene Identification via Genome-wide siRNA Screen; details: HEK293T SMN2-luciferase reporter, siRNA knockdown, 72 h; actives lie on both sides;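 also: luminescence tracks full-length SMN protein made from the SMN2 reporter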
Procedure, shortened: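 Each of three siRNAs per gene is reverse-transfected (1 pmol) into reporter HEK293T cells whose luciferase output tracks SMN protein level. After 72 h culture, ONE-Glo luminescence is control-normalized, log10-transformed and MAD-standardized; Common Seed Analysis deprioritizes seed-driven hits.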

Row | Sequence | median seed-adjusted z-score
1 | GGUUUUAGACCACACUAAATT against MSH3 | 0.428 (inactive)
2 | GAGCAGAUCGAGAUCAAAATT against EVI5L | 0.0497 (inactive)
3 | AGGGCUUCUUGAAUCUCUATT against GSTO2 | 0.142 (inactive)
4 | GCGUCAUGAUGUUCACCUATT against ITGB5 | -0.00882 (inactive)
5 | CCAACAAGGUAGACCCAUUTT against PSMC5 | -1.06 (active)
6 | GCAAGACCGUGAGACAACUTT against SENP7 | 0.547 (inactive)
7 | AGGCCCUAGUGCUCAGAUATT against MMS19 | 0.0142 (inactive)
8 | CCGUAGCAAUAGUAGGUGUTT against UBA5 | -0.105 (inactive)
9 | AAGUGUGCCUGAAUACUAUTT against KHDRBS2 | -0.335 (inactive)
10 | GAGUGUGACUGGUAAAGUUTT against SMNDC1 | -1.54 (active)
11 | GCCCGUCUGCAGUACCUAATT against ADAP2 | -1.1 (active)
12 | CCCUGGAUGUCCUAUCUGATT against SLC2A1 | -0.349 (inactive)
13 | CUGUGAAGAUAGAAGGAUATT against CAPZA1 | -0.0237 (inactive)
14 | CAGUUCAAGUGACCAUUGATT against CD300LF | -0.264 (inactive)
15 | CAUCUACUGUCAUUAACCATT against ITIH5 | -0.289 (inactive)
16 | CCUCAGAUCUACCCACAGATT against CSF2RB | -0.454 (inactive)
17 | GGCCCGAGCUGAUUGACUATT against ACTN1 | 0 (inactive)
18 | GGAUGCCCACUGUAUCAUATT against MYST2 | -1.46 (active)
19 | CGGAGGUGACUGACAGAUATT against CAMKV | -0.193 (inactive)
20 | GAACUAUAUUCUUCUGUGATT against CDH1 | -0.24 (inactive)
21 | GGGUCUUACUGAUUCCACATT against A4GNT | 0.213 (inactive)
22 | CCUUGCAACAUGUUCGUGATT against KRIT1 | -0.447 (inactive)

Row | Sequence | median seed-adjusted z-score
23 | GGGUCUUCAUGAUUGGUGUTT against SLC44A5 | 0.179 (inactive)
24 | CAGAACCUGUUGUAGAAAATT against GSPT2 | 0.846 (inactive)
25 | CCACGAUCGUUCACAAGGATT against KCTD4 | 0.649 (inactive)
26 | GCCUCUACCUCUUCGAAAATT against CLEC11A | -1.1 (active)
27 | GAUACUCAGAAGUUGAUAATT against MYSM1 | -0.116 (inactive)
28 | CGAGGAACUAAGACUCAAATT against GPR151 | -0.263 (inactive)
29 | GCACGAAGCUUUCCCUGGATT against KRT78 | 0.306 (inactive)
30 | GCUUUAGAAUACAUACCAATT against IFIT2 | -0.0205 (inactive)
31 | GGGAAUAUCUCUUCCGACATT against ACTL7A | 1.1 (active)
32 | CAAGGUCUCCUGUGCUGAATT against MYOG | -0.0972 (inactive)
33 | GGAUGGUCUUUUAGUAAGATT against CBR4 | -0.66 (inactive)
34 | GGCUGAAAACGGAGCACAATT against PCDHB16 | -0.523 (inactive)
35 | AGCCGUGGAUGGUAGAUCUTT against ZNF2 | -0.119 (inactive)
36 | GACUCGUUGUUGGUCUAAATT against MAP3K7 | -0.23 (inactive)
37 | CAGUGUAAUUAGGCAACUATT against MYO3A | 0.0776 (inactive)
38 | CCAAUUCUACAAAAGCAAATT against SRD5A3 | -0.165 (inactive)
39 | AGGCAAACGUGUUCGUGCATT against IGFALS | 0.0888 (inactive)
40 | GAACUAAACUUGUUAAUGATT against TRIM36 | -0.262 (inactive)
41 | GACUUACCUUCUGAGCAUATT against ZNF792 | 0 (inactive)
42 | GGCUUAAUGUGGUGAUGUUTT against COL7A1 | 1.08 (active)
43 | GCACGAAUUUCAGCACCAATT against HOXD1 | 0.144 (inactive)
44 | CAUGUUCACUGCUACCGAUTT against LPP | -0.103 (inactive)

Row | Sequence | median seed-adjusted z-score
45 | CUUCCAUGCCUUUGACCUATT against CDCP2 | 0.0708 (inactive)
46 | GGACGUGGACCAUUACUGUTT against LITAF | 0.0771 (inactive)
47 | CAUCCAUUCUACAUCCGUATT against VHL | -0.0797 (inactive)
48 | GAGCAACAGUCACCAGAUATT against MAT2A | -1.9 (active)
49 | GCCUGGUACUACUAGCUUUTT against TRPC5 | -1.14 (active)
50 | GGAUGGACAUGUCAAAUCUTT against RBL1 | -0.0547 (inactive)
51 | CUACUGUGGGUGUCGCAUATT against UQCRFS1 | -1.28 (active)
52 | GACCGACUCAGAUAUCAUUTT against SNRPA | -2.09 (active)
53 | GCAACUCCAGCCUAAUUAATT against ZNF792 | 0 (inactive)
54 | CGGGCAUUGCCACCAAAGATT against DUX5 | -0.295 (inactive)
55 | CACUUAUACUAAGCACCAATT against CCNB1 | 0.163 (inactive)
56 | GCGAGAAUCUGUUAGUAAATT against PANK3 | -0.185 (inactive)
57 | GAGUCACAAUCGCAUGAAATT against FKBP9 | 0.359 (inactive)
58 | CCAGGUUUAUGUAGAAGUUTT against NMI | 0.982 (inactive)
59 | GAGUUCGUCGAAUCCCAAATT against SETMAR | 0.191 (inactive)
60 | AGUCUGUUGGUGCACAAAATT against MDM2 | 0.258 (inactive)
61 | GCAUAGAGGAGAUCUGUGATT against PROC | -0.228 (inactive)
62 | GCCGUGACAUGAUAGGCAUTT against DDX41 | -0.611 (inactive)
63 | CACCUUAACUUCAUCAACATT against SCN4A | -0.681 (inactive)
64 | GAAUCUGUCUUAGAUCUCATT against PRDM2 | 1.12 (active)
65 | GAGUCACUUCUAAUAAACATT against FOLR2 | -0.0835 (inactive)
66 | GCACAGUAGUCACCAAUGATT against FUCA2 | 0.562 (inactive)

Row | Sequence | median seed-adjusted z-score
67 | CUACUGGAGCAACACUGUATT against NDUFA4 | 0 (inactive)
68 | CACCUACUCUGACAACCAATT against HSPA1L | -1.27 (active)
69 | ACAUGACCAUGGAAGCUGATT against HIPK4 | 0 (inactive)
70 | GGAAAUUAGAUACCGAGGATT against SLC25A30 | 0 (inactive)
71 | GAGUGGACAUUCUAAUCAATT against RDH13 | 0.208 (inactive)
72 | CAGCUUACAAUACAUCAAATT against ZNF7 | 0 (inactive)
73 | CAACCUGCUCUACAGCAAATT against PRSS27 | 1.03 (active)
74 | GACCAGCAAUGCCUACGUATT against FLRT1 | -0.00451 (inactive)
75 | GGACAUUGCUGAUCGCUUUTT against DMC1 | -0.00876 (inactive)
76 | CAAAGUCCAUGGAGUCUUUTT against RASA4 | -1.11 (active)
77 | UGUGGAGAAUGACUACAUATT against SPRY4 | -1.23 (active)
78 | GCCCAACAAGUGUACGUUUTT against GLIS3 | -0.00906 (inactive)
79 | UGAGUUCUUUAGGACCGAATT against MFAP3L | 1.03 (active)
80 | CUCAGAGAAUAAUCACAAATT against PER2 | -0.113 (inactive)
81 | CCUGGAAAGUACUCUAGAATT against PGS1 | 1.36 (active)
82 | GGAGUAACCUGGAUGAGGATT against C3 | 0.0281 (inactive)
83 | AGAGAUCACCGAUUACAGATT against ISG20 | 0.0209 (inactive)
84 | GAACUUCACAAGUUCCUCATT against RAB31 | 0.41 (inactive)
85 | GCUCGUAAACUAGCUAAUATT against RCOR3 | 0.0446 (inactive)
86 | GCAGCUAUCUCUGUACAGATT against MAPK8IP3 | 0.734 (inactive)
87 | GGGAAAGCUGGACUACUAATT against PIK3CB | 0.0911 (inactive)
88 | GAUAAUGGAAGGUGAAUUUTT against PMS2L3 | 0.175 (inactive)

Row | Sequence | median seed-adjusted z-score
89 | UGGACAUUCUUGCACCCAATT against CHTF18 | 0.371 (inactive)
90 | GAGCUGACUUUCUGACCAATT against RAB7A | 0.169 (inactive)
91 | CGAAAACUGAUACACUUGATT against KSR2 | -0.371 (inactive)
92 | AAAUCACACCAAACACUUATT against STX11 | -0.518 (inactive)
93 | GCACUACGGACCAUAGUUATT against NRF1 | 0.608 (inactive)
94 | CAACCUUUCUUGUUAGUAATT against DHRS7 | 0.255 (inactive)
95 | CAAUGAUCCCGGGCAUUUATT against RPP21 | -1.09 (active)
96 | GCAAUAGUCCCAAAAGCAATT against CD6 | -0.33 (inactive)
97 | CCAUAACAUUCACAAGUGUTT against TRPS1 | -0.125 (inactive)
98 | GGGCUAGAUCUGUAUCUUATT against TSC22D3 | 0.0129 (inactive)
99 | CGACUGGAUUAAGCAGUAUTT against ATP6V1C1 | 0.0821 (inactive)
100 | CCAUCAUCCCUAAGCGAAUTT against REXO1 | -0.748 (inactive)
101 | GGCUUGAGAGCUUACAUCATT against PPP2R5C | 1.14 (active)
102 | GGACAAAGUCCUAAAGAAATT against MGC21874 | -0.354 (inactive)
103 | GGAUACUCUUCCUAUUCAATT against OMA1 | 0 (inactive)
104 | GGCUCAACAUACAUCAGAATT against ZNF350 | 0.133 (inactive)
105 | AGAUAGAAAUUGACUUUGATT against BRD3 | 0.633 (inactive)
106 | CUUUGGAACAAAUACCGAATT against NXN | 0.175 (inactive)
107 | GAAGAUUGCUAAUGACAAUTT against GOT1 | 0.0103 (inactive)
108 | GGAUAAUGGAGAACUCAGATT against NSFL1C | -0.0899 (inactive)
